Measured values: PubChem BioAssay (NCI)
This is part of a sample that, as a whole, favours compounds with a hit. Of some 79,000 tested, about 15% had one in any assay. Rule as the data show it: active = growth inhibition above about 70%; inactive = the rest.

How the values were obtained:
[1] = NCI Yeast Anticancer Drug Screen. Data for the rad50 strain (AID 155);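 also: 0% = growth of vehicle-only cultures of the same strain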; conditions: S. cerevisiae rad50 strain growth inhibition; at 50.0 µM; active compounds read high
Outline: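 Vehicle-treated cultures provide the reference for the growth inhibition reported for compound-exposed, repair-deficient yeast.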

[2] = NCI Yeast Anticancer Drug Screen. Data for the mec2-1 strain (AID 157); conditions: S. cerevisiae mec2-1 strain, at 50.0 µM, active compounds read high
Outline: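 Vehicle-treated cultures served as reference for growth inhibition of compound-exposed mec2-1 yeast.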

[3] = NCI Yeast Anticancer Drug Screen. Data for the sgs1 mgt1 strain (AID 161);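 also: 0% = growth of cultures given vehicle only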; conditions: S. cerevisiae sgs1 mgt1 strain, at 50.0 µM, active compounds read high
Outline: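 Mutant yeast exposed to compound; growth scored against vehicle-only wells.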

[4] = NCI Yeast Anticancer Drug Screen. Data for the cln2 rad14 strain (AID 165);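 also: 0% = growth equal to vehicle treated cultures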; conditions: S. cerevisiae cln2 rad14 strain, at 50.0 µM, active compounds read high
Outline: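 Each compound was tested on cln2 rad14 yeast. Inhibition of growth was calculated against vehicle-exposed controls.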

[5] = NCI Yeast Anticancer Drug Screen. Data for the bub3 strain (AID 167); conditions: S. cerevisiae bub3 mutant strain, at 50.0 µM, active compounds read high
Outline: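 Mutant yeast screening strain plus compound; vehicle-treated cultures serve as the 0% inhibition reference.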

[6] = NCI Yeast Anticancer Drug Screen. Data for the mlh1 rad18 strain (AID 175); conditions: S. cerevisiae mlh1 rad18 strain growth inhibition; at 50.0 µM; active compounds read high
Outline: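 Vehicle-treated cultures served as the reference for growth inhibition in a yeast strain carrying DNA damage repair alterations exposed to each compound.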

Measured: growth inhibition

NC(=O)CC(N)C(=O)OCc1ccc([N+](=O)[O-])cc1 (configuration not stated)
inactive: [1] -12.7% | [2] 0% | [3] -3.45% | [4] -11.2% | [5] -5.95% | [6] -11.3%

CC(NC(=O)c1cnc2ccccc2n1)C(=O)O (configuration not stated)
inactive: [1] -19.4% | [2] -24.4% | [3] -29.8% | [4] -16.4% | [5] 4.05% | [6] -24.8%

O=C(NC(Cc1cnc[nH]1)C(=O)N1CCCC1)C1CCCC1 (configuration not stated)
inactive: [1] -22.4% | [2] -20.4% | [3] 13.7% | [4] 6.2% | [5] 0.9% | [6] -14.3%

COC1OC(COC(=O)c2ccccc2)C(OC(=O)c2ccccc2)C(OC(=O)c2ccccc2)C1OC(=O)c1ccccc1 (configuration not stated)
inactive: [1] -1.3% | [2] -30.8% | [3] -13.6% | [4] -9.4% | [5] -29.8% | [6] -14.8%

CCCCn1c(=S)sc2ccccc21
inactive: [1] 15.2% | [2] 4.45% | [3] 20.8% | [4] -50.5% | [5] 21.7% | [6] 22.4%

Cn1nc(-c2ccccc2)c(C(=O)/C=C/c2ccc(Cl)cc2)c(N2CCCCC2)c1=O
inactive: [1] -30.9% | [2] -21.9% | [3] -36.2% | [4] 1.75% | [5] -22.9% | [6] -22.2%

COc1cc(CCCCC(=O)O)cc(Br)c1OC
inactive: [1] -17.7% | [2] -1.95% | [3] 4.9% | [4] -33.7% | [5] 29.8% | [6] -3.85%

NNCCSC1CCCCC1
inactive: [1] 8.9% | [2] 22.1% | [3] 15.3% | [4] -63.1% | [5] -17% | [6] 2.8%

CCOP(=O)(OCC)C(Cc1ccc(OC)c(OC)c1)N=C(c1ccccc1)c1ccccc1 (configuration not stated)
inactive: [1] 4.8% | [2] -5.7% | [3] -12.2% | [4] -13.3% | [5] -7.55% | [6] -7.9%

CCOc1c(N=Nc2cccc([N+](=O)[O-])c2)c(C)nn1C(N)=S
inactive: [1] -42.2% | [2] -34.1% | [3] -7.85% | [4] -28.9% | [5] -3.35% | [6] -16%

COc1ccccc1OCC(O)CNc1ccc(Cl)cc1C(=O)c1ccccc1 (configuration not stated)
inactive: [1] 3.25% | [2] 21.5% | [3] -8.8% | [4] -12% | [5] -2.7% | [6] -19.4%

CCCCN(C)CC(C)O (configuration not stated)
inactive: [1] -10.7% | [2] -12.2% | [3] -13.8% | [4] -24.3% | [5] 4.85% | [6] -22.2%

NC(=O)/N=N/C(N)=O
inactive: [1] 10.8% | [2] -1.05% | [3] 13.6% | [4] 15.2% | [5] 21.1% | [6] 27.7%

CN1CN=C(Sc2ccc(Cl)cc2[N+](=O)[O-])NC1
inactive: [1] -22.2% | [2] -35.9% | [3] -22.1% | [4] -5% | [5] -6.9% | [6] -11.7%

O=C(O)c1ccc(C(=O)O)c(C(=O)Nc2ccc3c(c2)C(=O)c2ccccc2-3)c1
inactive: [1] 41.9% | [2] -26.6% | [3] -2.15% | [4] -2.85% | [5] 9.7% | [6] 48.9%

C=CCNCc1cc(Cl)cc(Cl)c1O
inactive: [1] -8.35% | [2] -4.4% | [3] -19.1% | [4] -51.1% | [5] -10.2% | [6] 17.2%

CC1(C)C2C=CC1(C)C1(CC2)OCCO1 (configuration not stated)
inactive: [1] 10.5% | [2] 17.5% | [3] -20.5% | [4] 20.8% | [5] -55.8% | [6] -115%

Nc1ccc2ccccc2c1C(=O)c1ccccc1
inactive: [1] 0.95% | [2] -1.55% | [3] -15.2% | [4] 37.1% | [5] -23.6% | [6] -5.75%

C/C=C/C(=O)OCCC#N
inactive: [1] -27.1% | [2] -2.3% | [3] 3.7% | [4] 14.7% | [5] -17.1% | [6] -8.85%

NC(=O)N1N=C2c3ccccc3SC[C@H]2[C@@H]1c1ccccc1
inactive: [1] 29.5% | [2] -23.2% | [3] -26.8% | [4] 2.55% | [5] -20.9% | [6] 21.6%

CCC(Nc1ccccc1)C(=O)O (configuration not stated)
inactive: [1] -4.45% | [2] -13.7% | [3] -8.9% | [4] -16.9% | [5] -8.7% | [6] 4.15%

[Cl][Mn][Cl]
inactive: [1] 10.2% | [2] 6.4% | [3] 17.4% | [4] -7.15% | [5] -4.75% | [6] -0.15%

COc1ccc2nc(C)c3c(c2c1)C(=O)N(CCCN1CCN(CCCN2C(=O)c4c(C)nc5ccc(OC)cc5c4C2=O)CC1)C3=O
inactive: [1] 0.6% | [2] 9.4% | [3] -7.5% | [4] -25.4% | [5] 2.15% | [6] 36.5%

CC1=C(c2ccco2)C(c2ccco2)OC1=O (configuration not stated)
inactive: [1] 8.45% | [2] 27.2% | [3] 15.9% | [4] -16.6% | [5] 18.3% | [6] -7.3%

O=[N+]([O-])c1cc(C=NCCCCCCN=Cc2ccc(Cl)c([N+](=O)[O-])c2)ccc1Cl
inactive: [1] 6.9% | [2] -3.85% | [3] -9.75% | [4] -19.3% | [5] 4.35% | [6] -0.9%

Cc1cc(O)c(C(c2cccnc2)c2c(O)cc(C)[nH]c2=O)c(=O)[nH]1
inactive: [1] 1.95% | [2] -14.8% | [3] -40.1% | [4] 11.8% | [5] -30.2% | [6] 30.1%

CCOC(=O)C1CSC(N)=N1 (configuration not stated)
inactive: [1] 4.45% | [2] -38.9% | [3] -11.8% | [4] -29.4% | [5] 5.65% | [6] -7.8%

COc1ccc2[nH]c3c4c(c5cc(C(C)(C)C)ccc5c3c2c1)C(=O)N(c1ccccc1)C4=O
inactive: [1] -12.8% | [2] -13.3% | [3] 3.1% | [4] 16.7% | [5] -14.2% | [6] -8.7%

C/C(=N/NC(N)=S)c1cn[nH]c1C
inactive: [1] -64.3% | [2] -19.9% | [3] -16.1% | [4] -55.4% | [5] 4.5% | [6] -1.6%

COC(=O)C1CC(OC(C)=O)C2OC(C)(C)OC2C1OC(C)=O (configuration not stated)
inactive: [1] 7.5% | [2] 1.55% | [3] -3.15% | [4] 0.55% | [5] 8.55% | [6] -3%

COC(=O)NN1C(C)=C(C(=O)OC)C2(C#N)C(C(=O)OC)=C(C)N(NC(=O)OC)C12N (configuration not stated)
inactive: [1] -14.4% | [2] -26.6% | [3] -56% | [4] 9.85% | [5] 10.2% | [6] -18.4%

NC(=O)C(CCCCNc1c(C(=O)O)cc([N+](=O)[O-])cc1[N+](=O)[O-])NC(=O)c1ccccc1 (configuration not stated)
inactive: [1] 14.4% | [2] -6.05% | [3] -19.1% | [4] -7.95% | [5] -2% | [6] 28.8%

CC1CCC(NC(=O)NCCCl)c2ccccc21 (configuration not stated)
inactive: [1] -7.05% | [2] -1.3% | [3] -1.8% | [4] -23.8% | [5] -14.2% | [6] -6.65%

N#C/C(=C\c1ccc(Cl)cc1)c1nc2ccccc2c(=O)[nH]1
inactive: [1] 12.2% | [2] 17.9% | [3] -14.5% | [4] 5.7% | [5] 1.8% | [6] -53.2%

C/C(=N/NS(=O)(=O)c1ccc(N)cc1)c1ccccc1
inactive: [1] 9.9% | [2] -14.8% | [3] 1.45% | [4] 15.6% | [5] -41.4% | [6] -17.8%

N=C1N=Nc2nc(C(C(=O)c3cccc4ccccc34)c3nc4n(c3O)C(=N)N=N4)c(O)n21 (configuration not stated)
inactive: [1] 19.5% | [2] 1.35% | [3] 14.2% | [4] 22.1% | [5] 0.9% | [6] 26.2%

CC(C)(O)C1COC2=C1C(=O)c1ccccc1C2=O (configuration not stated)
inactive: [1] 11.8% | [2] -10.2% | [3] 24.6% | [4] 12.6% | [5] 7.2% | [6] -35.9%
